{"source": "the supplement of paper PMC12819154", "about": "“High-throughput peptide-centric local stability assay extends protein–ligand identification to membrane proteins, tissues and bacteria” (Nature Structural & Molecular Biology, 2025);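 also: lysate desalted by size exclusion to strip endogenous ATP, peptide intensities built from DIA-NN precursor signals, and peptides missing any value discarded before comparison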", "data": [{"compound": "Nc1ncnc2c1ncn2[C@@H]1O[C@H](COP(=O)(O)OP(=O)(O)OP(=O)(O)O)[C@@H](O)[C@H]1O [adenosine 5'-triphosphate]", "assay": "log2 fold change of tryptic peptide abundance, ligand vs vehicle (limited proteolysis) (log2 ratio); higher = more trypsin-susceptible (destabilized)", "details": "ligand concentration: 5 mM; sample: E. coli desalted lysate; replicate design: treated before aliquoting", "protocol": "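HT-PELSA: desalted E. coli K-12 BW25113 lysate (with 12 mM MgCl2) incubated with 5 mM ATP (pH 7) or water for 30 min at 25 C, then a 4 min trypsin pulse at 22 C. Peptides were quantified by DIA-MS (4 replicates). Value is the peptide log2 fold change (treated/control); negative = stabilized. Scale: negative = ligand-stabilized region.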", "values": [{"target": "UniProt P36566 (peptide sequence: TLSPDYPR, peptide start residue: 179)", "sequence (P36566 whole entry)": "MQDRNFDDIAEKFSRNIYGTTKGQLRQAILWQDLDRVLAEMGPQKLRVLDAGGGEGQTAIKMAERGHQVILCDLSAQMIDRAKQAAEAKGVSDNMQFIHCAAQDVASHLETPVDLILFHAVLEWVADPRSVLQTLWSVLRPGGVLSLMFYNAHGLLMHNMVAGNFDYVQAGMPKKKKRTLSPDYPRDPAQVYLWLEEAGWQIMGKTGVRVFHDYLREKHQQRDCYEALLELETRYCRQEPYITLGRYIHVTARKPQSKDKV", "log2 fold change": -1.28}, {"target": "UniProt P77611 (peptide sequence: LFSAFRK, peptide start residue: 4)", "log2 fold change": 0.344}, {"target": "UniProt P77376 (peptide sequence: VGLIGYGYASK, peptide start residue: 7)", "log2 fold change": -1.01}, {"target": "UniProt P33940 (peptide sequence: EYYPQAK, peptide start residue: 403)", "log2 fold change": -1.61}, {"target": "UniProt P0ACX3 (peptide sequence: NLGVEEVVAK, peptide start residue: 75)", "sequence (P0ACX3 whole entry)": "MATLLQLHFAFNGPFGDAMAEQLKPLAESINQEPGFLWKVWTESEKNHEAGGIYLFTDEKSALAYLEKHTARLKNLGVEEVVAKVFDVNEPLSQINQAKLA", "log2 fold change": 0.583}, {"target": "UniProt P08401 (peptide sequence: NVQEGGVLASLR, peptide start residue: 457)", "log2 fold change": 0.651}, {"target": "UniProt P39359 (peptide sequence: EGDLATAATLNKK, peptide start residue: 229)", "sequence (P39359 whole entry)": "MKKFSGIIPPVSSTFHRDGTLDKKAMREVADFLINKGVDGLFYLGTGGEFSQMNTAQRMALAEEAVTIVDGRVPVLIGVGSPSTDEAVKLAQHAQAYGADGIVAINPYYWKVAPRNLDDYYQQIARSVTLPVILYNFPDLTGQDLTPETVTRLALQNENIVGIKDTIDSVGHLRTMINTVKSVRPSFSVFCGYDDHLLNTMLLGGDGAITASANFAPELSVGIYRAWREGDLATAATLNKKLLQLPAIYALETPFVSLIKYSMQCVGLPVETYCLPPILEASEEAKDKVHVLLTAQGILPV", "log2 fold change": -1.33}, {"target": "UniProt P37751 (peptide sequence: SQLTDDDSQFK, peptide start residue: 183)", "log2 fold change": -0.401}, {"target": "UniProt P27238 (peptide sequence: NKMTTEELAECLGVAK, peptide start residue: 6)", "sequence (P27238 whole entry)": "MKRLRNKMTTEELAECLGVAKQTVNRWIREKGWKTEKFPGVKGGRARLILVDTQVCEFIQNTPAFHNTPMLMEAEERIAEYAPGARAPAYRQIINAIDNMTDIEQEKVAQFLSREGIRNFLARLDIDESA", "log2 fold change": 0.577}, {"target": "UniProt P75974 (peptide sequence: LIEDGTQR, peptide start residue: 178)", "sequence (P75974 whole entry)": "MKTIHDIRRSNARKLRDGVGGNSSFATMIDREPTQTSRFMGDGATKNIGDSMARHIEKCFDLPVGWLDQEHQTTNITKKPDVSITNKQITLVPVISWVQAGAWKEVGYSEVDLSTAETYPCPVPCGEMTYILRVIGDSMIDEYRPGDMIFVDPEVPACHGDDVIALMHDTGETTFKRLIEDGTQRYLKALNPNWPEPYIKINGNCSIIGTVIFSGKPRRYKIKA", "log2 fold change": 0.336}, {"target": "UniProt P77795 (peptide sequence: IEQVDSPR, peptide start residue: 213)", "log2 fold change": -0.95}, {"target": "UniProt P09980 (peptide sequence: AANILIANNPHVFEKR, peptide start residue: 286)", "sequence (P09980 whole entry)": "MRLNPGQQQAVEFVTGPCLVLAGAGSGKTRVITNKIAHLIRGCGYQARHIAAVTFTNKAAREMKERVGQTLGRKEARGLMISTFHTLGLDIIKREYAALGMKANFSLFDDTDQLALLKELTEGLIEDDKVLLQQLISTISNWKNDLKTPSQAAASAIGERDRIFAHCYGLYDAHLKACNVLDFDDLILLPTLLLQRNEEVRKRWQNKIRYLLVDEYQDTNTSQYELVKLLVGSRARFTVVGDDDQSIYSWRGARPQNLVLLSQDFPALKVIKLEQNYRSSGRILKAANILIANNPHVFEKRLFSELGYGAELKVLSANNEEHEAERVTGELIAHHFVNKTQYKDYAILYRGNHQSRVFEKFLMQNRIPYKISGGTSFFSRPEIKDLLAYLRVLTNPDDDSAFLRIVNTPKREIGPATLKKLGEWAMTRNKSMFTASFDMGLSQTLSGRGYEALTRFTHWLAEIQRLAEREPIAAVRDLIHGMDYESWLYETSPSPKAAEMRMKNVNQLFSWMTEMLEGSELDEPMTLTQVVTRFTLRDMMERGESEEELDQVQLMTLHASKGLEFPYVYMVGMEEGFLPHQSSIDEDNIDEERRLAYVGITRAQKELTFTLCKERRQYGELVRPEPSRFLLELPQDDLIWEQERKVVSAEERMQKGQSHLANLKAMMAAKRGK", "log2 fold change": -3.41}, {"target": "UniProt P39161 (peptide sequence: QILAALIK, peptide start residue: 203)", "log2 fold change": 0.746}, {"target": "UniProt P07395 (peptide sequence: GKGVAEGYK, peptide start residue: 746)", "sequence (P07395 whole entry)": "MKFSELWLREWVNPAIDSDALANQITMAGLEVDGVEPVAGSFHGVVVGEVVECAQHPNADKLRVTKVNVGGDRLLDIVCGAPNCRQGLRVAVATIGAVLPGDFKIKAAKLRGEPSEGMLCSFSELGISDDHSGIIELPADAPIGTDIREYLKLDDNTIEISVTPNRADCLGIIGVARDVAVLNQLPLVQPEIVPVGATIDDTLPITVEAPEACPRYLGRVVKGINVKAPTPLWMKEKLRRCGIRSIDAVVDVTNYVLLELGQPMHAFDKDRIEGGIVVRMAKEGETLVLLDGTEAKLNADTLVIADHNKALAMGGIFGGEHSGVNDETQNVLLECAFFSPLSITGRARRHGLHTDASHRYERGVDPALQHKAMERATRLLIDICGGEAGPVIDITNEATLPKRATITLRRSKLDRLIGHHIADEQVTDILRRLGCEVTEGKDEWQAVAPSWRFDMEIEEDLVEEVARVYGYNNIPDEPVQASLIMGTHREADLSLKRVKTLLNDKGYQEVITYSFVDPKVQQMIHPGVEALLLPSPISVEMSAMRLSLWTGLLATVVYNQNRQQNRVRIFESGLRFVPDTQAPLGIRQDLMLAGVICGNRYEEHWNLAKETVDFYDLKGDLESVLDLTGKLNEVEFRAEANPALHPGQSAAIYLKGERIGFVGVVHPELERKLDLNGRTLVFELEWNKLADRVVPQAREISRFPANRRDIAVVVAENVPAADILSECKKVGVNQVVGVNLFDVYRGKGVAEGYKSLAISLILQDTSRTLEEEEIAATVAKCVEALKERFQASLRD", "log2 fold change": -0.76}, {"target": "UniProt P37005 (peptide sequence: IVDSQAHLEPATR, peptide start residue: 33)", "sequence (P37005 whole entry)": "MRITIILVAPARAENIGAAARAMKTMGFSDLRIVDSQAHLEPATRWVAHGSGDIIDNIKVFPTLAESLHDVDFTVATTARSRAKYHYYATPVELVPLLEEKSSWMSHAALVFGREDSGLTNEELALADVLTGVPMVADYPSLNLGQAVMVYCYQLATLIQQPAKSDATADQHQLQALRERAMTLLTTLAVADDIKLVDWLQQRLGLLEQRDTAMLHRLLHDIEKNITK", "log2 fold change": -0.548}, {"target": "UniProt P25553 (peptide sequence: VAFGGKAVEGK, peptide start residue: 351)", "sequence (P25553 whole entry)": "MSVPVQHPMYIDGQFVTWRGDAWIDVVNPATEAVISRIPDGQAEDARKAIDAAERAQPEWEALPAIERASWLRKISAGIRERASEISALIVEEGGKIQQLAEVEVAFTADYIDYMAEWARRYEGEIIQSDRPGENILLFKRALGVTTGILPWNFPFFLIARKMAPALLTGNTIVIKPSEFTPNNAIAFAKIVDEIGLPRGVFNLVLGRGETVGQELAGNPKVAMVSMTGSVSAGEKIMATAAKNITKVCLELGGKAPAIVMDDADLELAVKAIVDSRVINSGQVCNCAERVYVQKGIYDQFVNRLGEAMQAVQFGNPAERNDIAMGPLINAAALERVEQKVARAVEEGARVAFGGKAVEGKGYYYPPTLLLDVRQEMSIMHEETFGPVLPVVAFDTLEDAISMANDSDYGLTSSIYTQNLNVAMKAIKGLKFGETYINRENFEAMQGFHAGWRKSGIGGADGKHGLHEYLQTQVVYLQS", "log2 fold change": 1.48}, {"target": "UniProt P32131 (peptide sequence: QQHKADQYLDALEQEIVHR, peptide start residue: 78)", "sequence (P32131 whole entry)": "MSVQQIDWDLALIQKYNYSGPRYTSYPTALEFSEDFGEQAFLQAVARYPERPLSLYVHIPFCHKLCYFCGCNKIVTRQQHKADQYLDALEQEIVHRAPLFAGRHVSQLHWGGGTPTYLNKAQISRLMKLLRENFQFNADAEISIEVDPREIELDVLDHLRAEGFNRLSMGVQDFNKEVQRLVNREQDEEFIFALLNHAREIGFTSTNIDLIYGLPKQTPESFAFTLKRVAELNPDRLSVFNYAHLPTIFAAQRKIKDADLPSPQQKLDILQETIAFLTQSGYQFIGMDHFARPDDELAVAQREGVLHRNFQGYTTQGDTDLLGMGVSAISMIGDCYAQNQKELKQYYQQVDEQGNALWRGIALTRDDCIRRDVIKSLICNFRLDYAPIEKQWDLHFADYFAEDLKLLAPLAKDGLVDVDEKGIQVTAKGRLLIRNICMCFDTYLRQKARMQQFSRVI", "log2 fold change": 1.02}, {"target": "UniProt P0ADA3 (peptide sequence: IATMGSTGTSSTR, peptide start residue: 346)", "sequence (P0ADA3 whole entry)": "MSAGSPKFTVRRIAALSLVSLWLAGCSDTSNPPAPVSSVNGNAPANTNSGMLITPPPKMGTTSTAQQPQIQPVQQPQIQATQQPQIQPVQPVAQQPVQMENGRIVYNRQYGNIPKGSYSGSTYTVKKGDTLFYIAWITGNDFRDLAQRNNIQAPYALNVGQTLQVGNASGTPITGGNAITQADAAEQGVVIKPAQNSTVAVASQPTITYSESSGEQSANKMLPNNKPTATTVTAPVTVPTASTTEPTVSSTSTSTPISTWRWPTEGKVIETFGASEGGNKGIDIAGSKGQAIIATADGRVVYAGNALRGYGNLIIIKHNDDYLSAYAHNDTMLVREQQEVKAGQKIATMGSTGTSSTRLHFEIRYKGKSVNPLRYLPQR", "log2 fold change": 0.385}, {"target": "UniProt Q47622 (peptide sequence: KMNADDVVFTFQR, peptide start residue: 117)", "log2 fold change": 1.14}, {"target": "UniProt Q46851 (peptide sequence: YLNGIPQDSR, peptide start residue: 234)", "sequence (Q46851 whole entry)": "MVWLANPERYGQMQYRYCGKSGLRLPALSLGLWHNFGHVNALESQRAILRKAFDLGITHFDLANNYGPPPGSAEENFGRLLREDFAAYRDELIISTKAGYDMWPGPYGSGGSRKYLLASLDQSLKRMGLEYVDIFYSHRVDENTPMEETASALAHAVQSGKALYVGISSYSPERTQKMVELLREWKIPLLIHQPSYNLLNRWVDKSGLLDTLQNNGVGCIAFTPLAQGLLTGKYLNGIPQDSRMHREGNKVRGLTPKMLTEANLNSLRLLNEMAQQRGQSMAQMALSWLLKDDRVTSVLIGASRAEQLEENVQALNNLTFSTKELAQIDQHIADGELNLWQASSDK", "log2 fold change": -0.438}, {"target": "UniProt P27298 (peptide sequence: DGDHYATLNTAQK, peptide start residue: 115)", "log2 fold change": 1.13}, {"target": "UniProt P77272 (peptide sequence: LRLGVHDSSLVDPNIK, peptide start residue: 33)", "log2 fold change": 0.714}, {"target": "UniProt P24200 (peptide sequence: TLSQPEGSR, peptide start residue: 169)", "log2 fold change": -0.499}, {"target": "UniProt P77721 (peptide sequence: VVSTGGELNK, peptide start residue: 138)", "log2 fold change": -0.442}, {"target": "UniProt P30855 (peptide sequence: YSQTSAGR, peptide start residue: 888)", "log2 fold change": 0.38}, {"target": "UniProt P11557 (peptide sequence: AVSTLPADVQAK, peptide start residue: 402)", "sequence (P11557 whole entry)": "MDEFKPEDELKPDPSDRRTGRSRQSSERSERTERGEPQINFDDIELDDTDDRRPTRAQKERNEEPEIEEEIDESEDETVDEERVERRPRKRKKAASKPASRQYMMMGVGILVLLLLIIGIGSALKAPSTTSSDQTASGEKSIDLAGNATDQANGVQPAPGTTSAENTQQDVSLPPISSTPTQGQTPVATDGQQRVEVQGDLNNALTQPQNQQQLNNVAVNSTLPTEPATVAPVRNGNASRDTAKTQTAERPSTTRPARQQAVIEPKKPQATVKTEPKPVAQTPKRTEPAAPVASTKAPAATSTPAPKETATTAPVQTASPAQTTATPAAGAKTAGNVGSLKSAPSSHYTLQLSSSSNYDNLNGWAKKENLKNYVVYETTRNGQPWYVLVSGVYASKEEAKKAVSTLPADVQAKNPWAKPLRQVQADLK", "log2 fold change": 0.435}, {"target": "UniProt P11868 (peptide sequence: AWHEGHER, peptide start residue: 285)", "log2 fold change": -1.02}, {"target": "UniProt P37326 (peptide sequence: YNPAPDLADAMK, peptide start residue: 179)", "log2 fold change": -0.342}, {"target": "UniProt P37774 (peptide sequence: TMVIVTHEMSFAR, peptide start residue: 196)", "log2 fold change": 1.7}]}]}
